FMDV inh – antivirals against foot and mouth disease virus; 1.2% of 410,000 active; Potency, µM (titrated, usually from 57.9 µM), for inactives: at the highest dose activity change, negative = inhibition, hits mostly inhibitors; FMDV antiviral cell-based qHTS; AID 1159524; calls by dose curve; tested in HEK293T cells; note: read-out not given here; potency is the fitted concentration of half-maximal effect; nearly all actives have a fitted effect of over 45% in size
HCMV inh – blocks human cytomegalovirus replication | HFF cells, HCMV-luciferase reporter, 72 h; active compounds read low | activity change, negative = inhibition, % at 57.5 µM | 4.5% of 410,000 active; in the data active = activity change below about -60%; inconclusive = no clear call, values can overlap the other calls; inactive = above about -39%
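Luciferase read-out from HCMV-luciferase-infected HFFs (MOI 1 PFU/cell) 72 h post infection at 37C; compounds added after 16 h cell attachment; activity normalized between buffer-only basal and Salinomycin (10uM) inhibitor controls.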
Lassa entry inh – blocks Lassa virus binding to or entry into cells | Lassa virus pseudotype entry inhibition, cell reporter | Potency, µM (titrated, usually from 37.9 µM), inactives show at the highest dose activity change, negative = inhibition, most hits filed as inhibitors | 1.2% of 300,000 active | AID 540256; calls by dose curve; tested in HEK293 cells; note: potency is the fitted concentration of half-maximal effect; nearly all actives have a fitted effect of over 50% in size
Marburg entry inh – Marburg virus entry inhibition; 1.8% of 300,000 active; Potency, µM (titrated, usually from 37.8 µM), inactives show top-dose activity change, negative = inhibition, actives largely listed as inhibitors; Marburg virus pseudotyped entry inhibition, cell reporter; calls by dose curve; tested in HEK293 cells; note: potency is the fitted concentration of half-maximal effect
The depositor's hits bear a star; ? = inconclusive; nt = not tested or not shown; [ ] = dose if it differs, or a comment. A selection: hits, their analogues and other compounds. The true share with any hit is near 6.2%. % is set by controls: 0 for no effect and ±100 for the full control effect.

SMILES	FMDV inh	HCMV inh	Lassa entry inh	Marburg entry inh
Nc1ncnc2c1c(-c1ccc(Oc3ccccc3)cc1)cn2C1CCCC1	?	-63.7*	?	?
CCc1cccc(CC)c1N(COC)C(=O)Cn1c(C)nc2ccccc21	10µM*	-64.6*	-18.2%[46.1 µM]	nt
CCOc1ccc(NC(=O)/C=C/c2ccccc2)c([N+](=O)[O-])c1	21.6%	36.6	18.6%	-26.1%
CC(=O)OC[C@H]1O[C@@H](ON=C2C[C@@H](O)[C@@H](O)[C@@H]3[C@H]4C(=O)N(C5CCCCC5)C(=O)[C@@H]4CC[C@@H]23)[C@H](OC(C)=O)[C@@H](OC(C)=O)[C@H]1OC(C)=O	nt	nt	nt	-25.3%[14.2 µM]
CN(C)CCCN(CCCNC(=O)/C=N\O)Cc1ccccc1	nt	nt	nt	-12.8%
O=C(Nc1nc2ccc(F)cc2s1)c1ccccn1	11.2µM*	-97.6*	?	?
CCOC(=O)C1=C(CSc2nc(C)cc(C)c2C#N)OC(N)=C(C#N)[C@H]1c1cccs1	nt	nt	nt	-28.8%[46.1 µM]
Cc1cccc(NC(=S)N(C)Cc2cn(C)c3ccccc23)c1	5.5%	-68.3*	?	-4.7%
COc1ccc(/C=C/C(=O)c2cc(F)ccc2OC(=O)c2ccccc2)cc1OC	28.2µM*	-96.6*	?	?
COCc1c(C(=O)NC2CCCC2)cnn1-c1nccc(-c2cc(C)sc2C)n1	34.9%	nt	nt	nt
C#CCN1CC(COCCCC)Oc2cccc(F)c2S1(=O)=O (configuration not stated)	nt	-15.5	-1.4%[46.1 µM]	nt
O=C(Nc1ccccc1)c1cc2ccccc2o1	-14.9%	100.2	10µM*	?
COc1cccc(CNC(=O)CSc2nc3ccccc3nc2Cc2ccc(C)cc2)c1OC	-6.5%	-91.9*	-0.5%[46.1 µM]	nt
Cc1oc(-c2ccc(C(=O)Nc3ccc(F)cc3)cc2)nc1COc1ccccc1	?	?	-7.6%[46.1 µM]	nt
CCC12C(=O)C(CC)(C(c3ccccc3)=C1c1ccccc1)[C@@H]1C(=O)N(c3ccccc3)C(=O)C12 (some centres not stated)	-24.6%	-60.6*	-1.9%	?
COc1ccc(C(C[N+](=O)[O-])c2c(C)[nH]c3ccccc23)cc1OC (configuration not stated)	?	78.8	-23.5%	-1.3%
Cc1cccc(N2CCN(C(=O)C3CCN(C(=O)c4cc5sccc5n4C)CC3)CC2C)c1 (configuration not stated)	?	-83.8*	nt	?
CC(=O)c1cccc(N/C=C\C(=O)c2ccc(C)cc2)c1	-32.9%	103.0	7.94µM*	?
CCOc1ccc(N(CC(=O)Nc2ccc(F)c(F)c2)S(=O)(=O)c2c(C)noc2C)cc1	-19.6%	-62.8*	5.7%	-6.3%
COC(=O)[C@H]1C[C@H](C(=O)O)[C@@H](C)C1(C)C	-1.9%	-94.5*	nt	nt
CC1Cc2ccccc2N1c1ncnc2nc[nH]c12 (configuration not stated)	36.1%	nt	?	-3.5%
CCN(CC)c1ccc(/C=N/NC(=O)c2cccc(S(=O)(=O)Nc3ccccc3OC)c2)c(O)c1	-0.7%	-102.8*	0.316µM*	5.62µM*
COc1ccc(-c2coc3cc4oc(=O)cc(C)c4cc23)cc1F	4.1%	-62.8*	?	?
COc1ccc(CNC(=S)NCc2ccc(F)cc2)cc1OC	-13.8%	-62.9*	-13.7%[46.1 µM]	-2.8%[46.1 µM]
C[C@H](CO)N1C[C@H](C)[C@@H](CN(C)C(=O)Nc2ccccc2)OCc2cn(nn2)CCCC1=O	nt	-1.4	nt	nt
SMILES	FMDV inh	HCMV inh	Lassa entry inh	Marburg entry inh
CN(C)c1ccc(-c2cncnc2Nc2ccc(F)cc2)cc1	1.3%	nt	nt	nt
CNC(=O)[C@H]1O[C@@H](n2cnc3c(NCc4cccc(I)c4)nc(Cl)nc32)[C@H](O)[C@@H]1O	-20.1%	44.0	nt	nt
COc1ccc(C(=O)Nc2nc(-c3ccc(Br)cc3)ns2)cc1	?	?	?	3.8%[46.1 µM]
CCCCn1c(=N)n(CCOc2ccccc2OC)c2ccccc21	?	-70.5*	?	?
CC(Sc1nnc(C2CC2)n1C1CC1)C(=O)c1ccc(Br)cc1 (configuration not stated)	-8.2%	-62.1*	-0.7%	-12.4%
Cc1cc(=O)n(Cc2c(F)cccc2Cl)c2c1c(C)nn2-c1cccc(F)c1	-19.3%	6.2	13.7%[46.1 µM]	nt
N[C@H](CS)C(=O)O	-5.0%	nt	nt	nt
CC(C)(C)c1ccc(OCCCNC2CCCC2)cc1	-16.7%	-10.4	?	6.31µM*
Cc1ccc(Cl)cc1N1CCN(C(=O)c2ccc(CS(=O)c3ccccc3)o2)CC1 (configuration not stated)	0.0%	-20.3	?	nt
COc1cccc(NC(=O)CSc2nnc3scc(-c4ccc(Cl)cc4)n23)c1	?	-33.8	-15.0%[46.1 µM]	-4.5%[46.1 µM]
CCN(CC)c1ccc(C2NC(=O)c3ccccc3N2)cc1 (configuration not stated)	11.2µM*	-25.0	6.31µM*	?
COC(=O)c1cc2c(n1S(=O)(=O)c1ccc(C)cc1)C(=O)C(=O)c1[nH]cc(C(=O)OCc3ccccc3)c1-2	11.2µM*	nt	2.82µM*	?
O=C(Cc1cscn1)N1CCOc2ccc(CN3CCN(c4ccccn4)CC3)cc2C1	-4.8%	nt	nt	nt
O=C(Nc1ccc(Cl)c([N+](=O)[O-])c1)c1ccc(NCCCN2CCOCC2)c([N+](=O)[O-])c1	8.0%	-20.5	-2.1%	6.51µM*
COc1ccc(NC(=O)c2ccc(CN(c3cc(Cl)ccc3C)S(=O)(=O)c3ccccc3)cc2)cc1OC	-11.9%	-18.4	-18.1%	4.11µM*
CCOC(=O)[C@H]1[C@H]2COc3ccc(Cl)cc3[C@@H]2N2C(=O)c3cc(Cl)ccc3NC(=O)[C@@]12C	?	-26.1	nt	nt
CCn1c(=O)cc(OCC(=O)Nc2nc(C)cs2)c2ccccc21	-24.5%	10.8	nt	nt
COc1cccc(N2CCN(C(=O)c3ccc(Cn4c(=O)[nH]c5cc(OC)c(OC)cc5c4=O)cc3)CC2)c1	?	-9.2	-3.7%[46.1 µM]	?
Cc1nc(SC2CC(=O)N(c3ccccc3)C2=O)n[nH]1 (configuration not stated)	2.7%	-60.2*	0.6%	-0.1%[46.1 µM]
CN(C)c1ccc(SC#N)cc1	-25.8%	-1.8	-5.6%	22.4%
C=C1CCCC2OC(CC3=CC4/C(C)=C/CC(C)CC(/C=C(\C)C(O)C5CC(O)C(O)C(CCC(O)/C=C/C(C)=C/CCC6=NCCC(C3)C64C)O5)OC(=O)CC3OC(C(O)C1)C(O)C3O)CC(O)C2O (configuration not stated)	nt	-78.5*	nt	nt
O=C(/C=C\c1ccco1)Nc1cc([N+](=O)[O-])ccc1F	-5.6%	-87.2*	?	?
COc1ccc2ncn(-c3cc(OC(C)c4ccccc4C(F)(F)F)c(C(N)=O)s3)c2c1 (configuration not stated)	nt	nt	0.223µM*	nt
COc1cc2[nH]c(=O)n(CCCCCC(=O)N3CC=C(c4ccccc4)CC3)c(=O)c2cc1OC	?	-29.8	?	8.91µM*
CCOC(=O)c1c(NC(=O)CSc2c[nH]c3ccccc23)sc2c1CCC2	-6.0%	57.8	?	?
Cc1cc(C)cc(N(CC(=O)NCc2ccccc2Cl)S(=O)(=O)c2c(C)noc2C)c1	-12.6%	-4.2	-18.9%[46.1 µM]	?
O=C(Nc1ccc2c(c1)OCO2)c1ccc(Br)c(S(=O)(=O)N2CCCC2)c1	?	-34.7	?	?
CCOc1ccc(CNC(=O)C2CCN(c3nnc(C)c4c(C)n(-c5ccc(C)cc5)nc34)CC2)cc1	?	-74.5*	nt	nt
Cc1noc(C)c1C(=O)Nc1nc(-c2ccc(F)c(F)c2)cs1	12.0%	-26.6	14.4%	2.9%
CCOc1ccccc1CNC(=O)C1CCN(c2nnc(C)c3c(C)n(-c4ccc(C)cc4)nc23)CC1	?	-86.5*	-8.6%[46.1 µM]	nt

Screens (PubChem BioAssay)
